D1 allo mod: allosterically modulates the human D1 dopamine receptor | P21728 | HEK293 D1, CRE-luciferase, dopamine EC30 potentiation; actives deviate in either direction | B-score at 10 µM | 58,000 compounds, 5.9% hits | AID 641;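 active = luminescence count or its row- and column-corrected plate score outside the 99.7% band of the plate's sample wells, on either side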
Target sequence (P21728 whole entry, looked up): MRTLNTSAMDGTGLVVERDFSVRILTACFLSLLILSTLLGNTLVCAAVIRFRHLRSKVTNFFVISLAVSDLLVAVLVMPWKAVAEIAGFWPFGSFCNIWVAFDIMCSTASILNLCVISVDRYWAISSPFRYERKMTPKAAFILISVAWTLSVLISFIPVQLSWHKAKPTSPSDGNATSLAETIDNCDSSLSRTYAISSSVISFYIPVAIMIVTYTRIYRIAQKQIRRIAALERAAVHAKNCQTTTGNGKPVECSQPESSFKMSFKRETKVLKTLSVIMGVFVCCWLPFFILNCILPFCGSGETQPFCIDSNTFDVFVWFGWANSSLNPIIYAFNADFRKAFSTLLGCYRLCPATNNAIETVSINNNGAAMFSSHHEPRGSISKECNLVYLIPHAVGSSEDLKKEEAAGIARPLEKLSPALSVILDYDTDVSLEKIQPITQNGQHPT
hDAT+cocaine: modulates human dopamine transporter uptake under cocaine; Q01959; LLC-PK1 hDAT cells, [14C]-dopamine uptake with cocaine IC80; actives deviate in either direction; B-score at 10 µM; 110,000 compounds, 1.3% hits;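 active = Z score or B-score, a plate-position-corrected score, falls beyond the plate's 99.7% confidence bounds, in either direction; inactive = both scores lie inside the 99.7% bounds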
EphB4 antag: blocks human EphB4 binding to ephrin-B2 | 97,000 compounds, 0.15% hits | inhibition, % at 7 µM | EphB4 LBD / TNYL-RAW-Alexa532 peptide, fluorescence polarization | P54760;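 active = inhibition above the screen-wide mean inhibition plus 3 SD, cut at about 15% in these data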
Large screens that a line does not name were inactive. This is one part of a sample in which hits are shown more often than they occur.

NS(=O)(=O)c1ccc(NC(=O)C2COc3ccccc3O2)cc1 (centres undefined)	none (no result: D1 allo mod)
CCOC(=O)c1c(C)nc2c(C)cccn12	none (no result: D1 allo mod)
Cc1nc(N2CCN(C(=O)c3ccco3)CC2)c2oc3ccccc3c2n1	none (no result: D1 allo mod, EphB4 antag)
Cc1cccc(CCN2CCC(C(=O)c3ccc(NS(C)(=O)=O)cc3)CC2)n1	none (no result: D1 allo mod, EphB4 antag)
OCc1cn(-c2ccccc2)nc1-c1ccc(-c2nn(-c3ccccc3)cc2CO)cc1	none
Cn1c(N)c(C#N)c2c(c1=S)CSC(C)(C)C2	hDAT+cocaine -7.82 (no result: D1 allo mod)
O=C1CC(SC(=Nc2ccccc2)Nc2ccccc2)C(=O)N1c1cccc2ccccc12 (centres undefined)	none (no result: D1 allo mod)
CCn1c(=O)cc(OCC(=O)N(C)C2CCCCC2)c2ccccc21	hDAT+cocaine 2.4 (no result: D1 allo mod)
COCCn1c(SCC(=O)Nc2ncc(C)s2)nc2sc3c(c2c1=O)CCC3	none
Cc1ccc(C(=O)N2CCC3(CC2)Oc2ccc(F)cc2C(=O)C32CC(c3cccnc3)=NO2)s1 (centres undefined)	none (no result: D1 allo mod, EphB4 antag)
COC(=O)CCC(=O)Nc1ccc(Br)cc1	none
CCOc1ccc(N(CC(=O)NC(C)CC)S(=O)(=O)c2c(C)noc2C)cc1 (centres undefined)	none
CCCCNC(=O)NC1(C(F)(F)F)Oc2ccccc2O1	hDAT+cocaine -1.9 (no result: D1 allo mod)
O=C(CN(C(=O)c1ccc2c(c1)OCCO2)c1ccccc1)NCC1CCCO1 (centres undefined)	none
CCNC(=S)N(Cc1ccc2c(c1)OCO2)C1CC(=O)N(c2ccc(F)cc2)C1=O (centres undefined)	none (no result: D1 allo mod)
Cc1ccc(CC(=O)Nc2ccccc2N2CCOCC2)cc1C	none (no result: D1 allo mod)
O=C(c1ccc(CN2CCOCC2)cc1)N1CCC(Cc2ccccc2)CC1	D1 allo mod -3.3
Cc1onc(-c2ccccc2Cl)c1C(=O)N1CCCc2ccccc21	none
C=CCn1c(SCc2ccc(F)cc2)nc2c1c(=O)[nH]c(=O)n2C	none
C[C@H]1C=C(C(=O)NC2CC2)O[C@@H](OCc2ccc(CO)cc2)C1	none (no result: D1 allo mod, EphB4 antag)
O=C(CN1C(=O)c2ccccc2C1=O)N1CCCCC1	none (no result: D1 allo mod)
COC(=O)C1=C(C)N2C(=O)CSC2=NC1c1ccc2c(c1)OCO2 (centres undefined)	none (no result: hDAT+cocaine, EphB4 antag)
CC(C)[C@H](NC(=O)OC(C)(C)C)C(=O)N/N=C/c1cccc2nccnc12	none (no result: D1 allo mod)
O=C(CCCn1c(=O)[nH]c2cc(Cl)ccc2c1=O)NCCC1=CCCCC1	none (no result: D1 allo mod)
C/C(=N/NC(N)=S)c1ccccc1[N+](=O)[O-]	none (no result: D1 allo mod)
Cc1ccc(NC(=O)CSc2nnc(CSc3nc(C)cc(C)n3)n2Cc2ccco2)c(C)c1	hDAT+cocaine 2.7
COc1ccc(NC(=O)c2cnc3ccccn3c2=O)cc1OC	none (no result: hDAT+cocaine, EphB4 antag)
Nc1ccc(-c2nc3ccc(N)cc3o2)cc1	D1 allo mod -3.1
CNS(=O)(=O)c1cnccc1N1CCN(c2cccc(C(F)(F)F)c2)CC1	none (no result: D1 allo mod)
C=CCn1c(COc2ccccc2)nnc1SC(C)C(=O)N/N=C/c1cc(Cl)ccc1O (centres undefined)	none (no result: D1 allo mod)
COc1ccc(-c2noc(CCCc3ccccc3)n2)cc1OC	none
CCOC(=O)C1CCCN(C(=O)c2cc(Nc3ccc(OC)cc3OC)nc3ccccc23)C1 (centres undefined)	none (no result: D1 allo mod)
O=C(CCNc1n[nH]c(=O)[nH]c1=O)N1CCOCC1	hDAT+cocaine -3.4 (no result: D1 allo mod)
CCOC(=O)C1=C(C)NC(SCC(=O)Nc2cc(C)on2)=C(C#N)C1c1cccs1 (centres undefined)	D1 allo mod -5.3
Cc1noc(C)c1CSc1nc2ccccc2c(=O)n1-c1ccccc1	D1 allo mod 5.3
COc1nc(N/N=C/c2ccccc2F)nc(N2CCCCC2)n1	none (no result: D1 allo mod)
CCCNC(=O)COc1ccc(S(=O)(=O)Nc2ccc(C)cc2)cc1	none (no result: D1 allo mod)
O=S(=O)(NCCc1ccccc1)c1cccc2nsnc12	none (no result: D1 allo mod)
COc1ccc2c(c1)C(=O)N(c1ccccc1)C(=O)C2	none (no result: D1 allo mod)
O=C(O)c1cccc(CSc2nc(-c3ccc(Cl)cc3)cc(C(F)(F)F)n2)c1	hDAT+cocaine 3.01 (no result: D1 allo mod)
Cc1cc(C)n2nc(-c3sccc3-n3cccc3)cc2n1	hDAT+cocaine -2.6 (no result: D1 allo mod)
COc1ccccc1-c1nc(-c2ccccn2)no1	D1 allo mod -7.4
COc1ccc(CN(Cc2nc3ccccc3c(=O)[nH]2)C(=O)C(C)(C)C)cc1	D1 allo mod -4.9
O=C(c1ccc(COc2ccccc2Cl)o1)N1CCN(Cc2ccc3c(c2)OCO3)CC1	EphB4 antag 18
Cc1ccc(SCCCCN2C(=O)NC(C)(C)C2=O)cc1	none
COC(=O)[C@@H]1C[C@@]2(O)[C@@H](O)[C@@H](O)[C@@H](O)C[C@H]2N1Cc1cc(OC)cc(OC)c1	none (no result: D1 allo mod, EphB4 antag)
CCCCCn1c(SCc2cccc(C)c2)nc2c1c(=O)[nH]c(=O)n2C	none (no result: EphB4 antag)
O=C(NCc1nc2ccccc2[nH]1)C1=C[C@H](c2ccc3c(c2)OCO3)C[C@H](OCc2ccc(CO)cc2)O1	none (no result: D1 allo mod, EphB4 antag)
Cc1ccc(C(O)(COC(=O)C(C)C)COC(=O)C(C)C)c(O)c1	none (no result: D1 allo mod, EphB4 antag)
CCOC(=O)COc1cc(=O)n(CC)c2ccccc12	none
Cc1ccc(NC(=O)Cn2c(=O)n(Cc3ccco3)c(=N)c3c4c(sc32)COC(C)(C)C4)cc1	none (no result: D1 allo mod)
Cc1nnc(SCC(=O)NC2CC2)n1CCc1ccccc1	none
O=C(NCCN1CCN(c2ccccc2F)CC1)C1CCCN(S(=O)(=O)c2cnc[nH]2)C1 (centres undefined)	D1 allo mod -3.2 (no result: hDAT+cocaine)
Nn1c(SCc2ccccc2)nnc1-c1ccco1	none
CC1(C)Cc2c(sc3[nH]c(=S)n(Cc4ccccc4)c(=O)c23)CO1	none (no result: D1 allo mod)
CCOC(=O)c1cc2c(=O)n3ccccc3nc2n(Cc2ccco2)c1=NC(=O)c1cccnc1	none
CC1(C)Oc2ccc(NC(=O)C3COc4ccccc4O3)cc2O1 (centres undefined)	D1 allo mod -4.34
O=C(NC(Cc1c[nH]c2ccccc12)C(=O)O)c1ccco1 (centres undefined)	hDAT+cocaine -9.52 (no result: D1 allo mod)
CN(CCOc1ccccc1)S(=O)(=O)c1ccc2oc3ccccc3c2c1	none (no result: D1 allo mod)
N#CCCN1CCN(C(=S)c2ccc(-c3cccc(Cl)c3)o2)CC1	hDAT+cocaine 2.4
COc1ccc(CNC(=O)C2CC(c3ccc(F)cc3)=NO2)cc1 (centres undefined)	none
COc1ccc(CNC(=O)C2CC(c3ccc(OC)cc3)=NO2)cc1 (centres undefined)	hDAT+cocaine -3.44
CCc1ccc(C(=O)Nc2nnn(CC)n2)cc1	D1 allo mod -4.5
Cc1cc(C)c2cc(C(c3nnnn3C3CCCC3)N3CCOCC3)c(=O)[nH]c2c1 (centres undefined)	none (no result: EphB4 antag)
COCCn1c(SCc2nnc(-c3ccccc3)o2)nc2sc3c(c2c1=O)CCC3	D1 allo mod -5
Cc1cccc(-c2cc3nc4c(c(N5CCOCC5)n3n2)CCCC4)c1	none
Nc1c(NC2CCCCC2)c2ccccc2oc1=O	none (no result: D1 allo mod)
CCC(c1nnnn1Cc1ccccc1)N(Cc1ccco1)Cc1cc2cc(OC)ccc2[nH]c1=O (centres undefined)	hDAT+cocaine 3.4 (no result: D1 allo mod)
CN(C)S(=O)(=O)c1cccc(C(=O)NCc2ccco2)c1	none
CCN(CC)S(=O)(=O)c1cc(C(=O)Nc2cc(Cl)ccc2N2CCN(C)CC2)ccc1Cl	hDAT+cocaine 2.88 (no result: D1 allo mod)
CCN(CC)CCNc1nc2c(c(=O)[nH]c(=O)n2C)n1CCOc1ccccc1	none (no result: hDAT+cocaine, EphB4 antag)
CNC(=O)CSc1nnc(-c2cc(C)cc(C)c2)o1	D1 allo mod -3.2
